What follows are sequences tested on VDR:RXRa (NR concentration 270 nM, RXRa partner concentration 90 nM) (assay: PBM binding z-score (relative to random genomic background probes); higher = stronger binding; sequences stand for … in GC…GCGATTGACAGCGTAGAATGAAGG).
Protocol: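 Protein-binding microarray (Agilent 4x180K custom design, double-stranded 60-nt probes: 5' GC cap, 34-nt variable region, 24-nt constant primer region; full probe sequence given). Purified or IVT nuclear receptor:RXRα heterodimers (3:1 NR:RXRα, mostly 270:90 nM) or homodimers were incubated for 1 h in PBS with 2% milk and no ligand, then detected with Alexa488 antibodies. Fluorescence from o1-orientation probes (~5 replicates averaged) was converted to z-scores against 500 random hg19 background probes. Variable regions are seed direct-repeat (DR0–DR5) sites, all their single-nucleotide variants and half-site ablations.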

Sequence	PBM binding z-score
TCATATAGGTAAAAGTTGAAAGTCGGTGTGGTAA	1.21
AGAACGAGGGCAATGAGATGATAGCACGGGTGGC	0.474
GCTATTAGTTGAAAGGGCAACCTAATGATTCTCG	0.478
CCGAGTAGGTTATGGGCCATTCAGGCAACGGTGA	-0.116
ATCTCTAGGTAAAGATAGCTCAGTGAATGCAAAT	-0.433
AGAAAGAGGGCACGCTGAGTTGATAGCAGAGTAG	2.39
CCTTACGGGTCACTGACAGGTTATAGCTTTTGGA	3.56
TCTTGTAGATCAAAGGTTAAGAATGCCGAAGCCT	1.7
TCTTCTAGATCAAGCAGGTTAAGAAAGCCTGAGT	0.623
CGTCCATGGTCAAAGGTCAGTGAAGAGATGACGG	3.39
GGAACGACGGCAAAGTTGATAGCATCTGTCGACG	-0.538
GCGACTGGGGCAAAGCAGGTTACAATAAGGTTGG	0.294
GCTCGAAGGACAAGGTCAGAGCTTTGTCCGTAGA	1.31
GCATATAGGTAATCCAAGGTGAAAGTCCGATTGT	0.373
TTTATTAGTTGATTAGGGCAACCGAAACAGCGGA	0.643
TCTCTTAGTTGAAGGGCAACCGACGAGTCCGTTT	0.951
CCTGCTAGGTCAATGGTCAGCTTAAGCAGCTCGC	1.03
CGCCCAAGGTCAGAGAGGTCAGTGAATGCCGAGT	7.36
ATATGTAGGTTACATCCGGGTCATACAGGCTATG	4.02
CCTGCTAGGTCAATGGTCAGTTAAAGCAGCTCGC	0.89

Sequence	PBM binding z-score
ATATGTATGTTAGCTGGGGTCATTCAGACTAGGC	5.07
TAGCCTAGGTGATGCGGGCCAGTATAGTGTCGGC	-0.796
ACTATTAGTTGACTTAGGGCAACCGCTACGACGC	0.319
TAGCCTAGGTCATTGGGCCAGTAAAGTACGCATC	2.08
CGTCCAAGGTCATAGGAGGTCTGTGAAGACAGAT	4.72
CGTCCAAGGTCAGCATGTCAGTGAAAGCGACGTG	2.49
TCTAGCAGGCCAGAGGGTCACGCAAGAGGTACGG	2.52
TCTAGTTGGTCACTGAGGTCACACACGACGGGTA	6.51
CGTCCAGGGTCATAGGAGGTCAGTGAAGACAGAT	6.65
TCAGACAGGTGAAGTTAACTCAGGTACGCAGTCG	0.573
GCAGACAGGAGAAACGCAGGTAACTCAGGGTGGC	-0.548
CCTATTACTTGACCATAAGGGCAACCGAAGCTCG	0.976
GCTATTAGTTGAAAGGTCAACCGAATGATTCTCG	4.71
CCAGACAGGGGAGAAGGTAACTCAGCCTCGATTA	-0.544
AGAATGAGGTTAAGATCAGGGAAACAGAATACAT	1.19
GGAACGAGGGCATTCGAGTTGATTGCATGGCGAT	3.81
CGACCTAGGTCATTGACAGGACAGTGAATAGTAA	2.97
GCTAGCAGGCCATTTGGGTCACACAATGACGGGC	1.24
CGAACTAGGTCATTGACAGGACAGTGACTAGTAA	2.42
CCAGACAGGTGAGAAGGTAACTCGGCCTCGATTA	-0.138
